# Laboratory results from PubChem BioAssay AID602318 (Sanford-Burnham Center for Chemical Genomics, 2012).
# The whole screen tested about 1,900 compounds, of which about 550 (29%) were called active. Rule as the data show it: active = inhibition above about 40%; inactive = the rest. A selection follows.
# Molecular target: 26S proteasome non-ATPase regulatory subunit 14 (Homo sapiens) (UniProt O00487)
# Test: Rpn11 (PSMD14) deubiquitinase inhibitors, confirmation, biochemical, fluorescence polarization, single concentration (AID 602318)
# Settings: purified human 26S proteasome, Ub4-pepOG fluorescence polarization; at 20 µM; stronger effect = higher value; proteasome pretreated with epoxomicin
# Chain of 26S proteasome non-ATPase regulatory subunit 14 (Homo sapiens) (O00487 whole entry, looked up): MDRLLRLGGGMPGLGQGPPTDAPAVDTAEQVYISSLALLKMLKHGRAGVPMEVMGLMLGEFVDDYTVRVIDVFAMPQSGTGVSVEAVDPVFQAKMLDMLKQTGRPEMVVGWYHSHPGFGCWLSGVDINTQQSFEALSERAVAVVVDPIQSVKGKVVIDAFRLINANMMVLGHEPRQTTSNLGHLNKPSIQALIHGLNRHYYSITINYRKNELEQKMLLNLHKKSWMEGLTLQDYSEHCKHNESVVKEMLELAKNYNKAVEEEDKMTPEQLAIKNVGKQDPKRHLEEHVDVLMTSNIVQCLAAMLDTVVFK
row,Structure (SMILES),inhibition
1,C/C(=N/Nc1nc(-c2ccccc2)c(CC(=O)O)s1)c1ccccc1,34% (inactive)
2,Cc1cc(OCC(=O)Nc2nccs2)c2c(C)c(C)c(=O)oc2c1,38.8% (inactive)
3,CCN1CCN(c2cc3nc(C)n(Cc4ccccc4)c(=O)c3cc2NC(=O)c2ccccc2F)CC1,17.4% (inactive)
4,CCOc1cc(/C=C2\SC(N3CCCCC3)=NC2=O)ccc1O,18.3% (inactive)
5,CCOC(=O)N1CCC(NC(=O)C(NS(=O)(=O)c2ccc3c(c2)CCN3C(=O)CC)C(C)C)CC1 (centres undefined),4.92% (inactive)
6,COc1ccc(CNC(=O)c2nnn(CC(=O)Nc3cc(C)cc(C)c3)c2N)cc1,52.8% (active)
7,COc1ccc(-n2c(SCC(=O)Nc3sc4c(c3C#N)CCCC4)nnc2-c2ccc(O)cc2)cc1,13.9% (inactive)
8,CCOc1ccc(-n2c(O)c(/C=N/Nc3nnc(C)c(=O)[nH]3)c3ccccc3c2=O)cc1,38.6% (inactive)
9,CC(C)CC1C(=O)N(Cc2cn(Cc3ccco3)nn2)CCS(=O)(=O)N1Cc1ccc(-c2ccc(Cl)c(Cl)c2)cc1 (centres undefined),17.1% (inactive)
10,CCOc1ccc(NC(=O)c2ccc(NC(=O)COC(=O)c3ccc(NC(=O)CC#N)cc3)cc2)cc1,103% (active)
11,Cc1ccc(NC(=O)CN2CCc3ccccc3C2)cc1,-8.38% (inactive)
12,C=CC1=C(C(=O)O)N2C(=O)[C@@H](NC(=O)/C(=N/OCC(=O)O)c3csc(N)n3)[C@H]2SC1,66.5% (active)
13,Cc1ccc(Nc2ccccc2N)cc1,32.8% (inactive)
14,Cc1cc(/C=C2/SC(=O)N(CC(=O)N3CCCC3)C2=O)ccc1N1CCOCC1,33.9% (inactive)
15,COc1cccc(NC(=O)C(C)Oc2ccccc2)c1 (centres undefined),-12.2% (inactive)
16,CC(C)Oc1ccc(/C=C(\NC(=O)/C=C/c2ccco2)C(=O)NCCc2nc3ccccc3[nH]2)cc1,44.1% (active)
17,O=C(COc1cccc(F)c1)Oc1ccc(C(=O)c2ccccc2)cc1,-1.38% (inactive)
18,COc1ccc(CC(=O)Nc2ccc(-c3nnc(-c4ccc(C)cc4)o3)cc2)cc1,-7.43% (inactive)
19,CCOc1cc(/C=C2\SC(N3CCCC(C)C3)=NC2=O)ccc1O (centres undefined),11.7% (inactive)
20,Nc1nonc1-n1nnc(C(=O)N/N=C/c2cc(Br)ccc2O)c1CSC1=NCCS1,24.8% (inactive)
21,COc1cc(/C=C2/SC(=S)N(Cc3ccccc3)C2=O)cc(OC)c1O,49.8% (active)
22,Cc1c(N=Nc2ccc(N(C)C)cc2)c(=O)n(-c2ccccc2)n1C,47.2% (active)
23,CC(=O)Nc1ccccc1Sc1ccc2c3c(cccc13)C(=O)N(c1ccc(C)cc1)C2=O,1.98% (inactive)
24,CCN(CC)C(=O)CSc1nc2ccccc2n1CC(=O)N1CCN(c2ccccc2OC)CC1,-7.43% (inactive)
